Assay results from PubChem BioAssay AID1159580 (chemical genetic matrix, 2015).
“And” between values parts separate entries of the source, which are not always exact repeats. Identical values can stand only once. About 2,000 (36%) of roughly 5,500 compounds were called active. Not shown: some 18% with an inconclusive outcome. Cut-off read from the data, not from the text of the source: active = normalized growth mostly below about 0.91 (no sharp cut-off); inconclusive = no clear call, values can overlap the other calls; inactive = mostly above about 0.92. This is one part of the list. The source holds several records for some structures; these can differ, active in one and inactive in another.

Assay: chemical genetic growth profiling, strain panel (AID 1159580);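 note: tested at 20 µM; growth read once vehicle control cultures reached saturation at 30 °C; 1 = growth at the plate median or of vehicle wells; lower values mean less growth of the strain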
Details: growth OD

Measured: normalized growth

O=C(CCCN1CCC(O)(c2ccc(Cl)cc2)CC1)c1ccc(F)cc1
active: S. cerevisiae deletion strains, locus YJR075W, strain HOC1, stronger effect = lower value 0.819 | S. cerevisiae deletion strains, locus YKR001C, strain vps1, stronger effect = lower value 0.247 | S. cerevisiae deletion strains, locus YLR027C, strain aat2, stronger effect = lower value 0.911 | S. cerevisiae deletion strains, locus YLR039C, strain RIC1, stronger effect = lower value 1.39 [resistant] | S. cerevisiae deletion strains, locus YLR058C, strain SHM2, stronger effect = lower value 0.746 | S. cerevisiae deletion strains, locus YLR268W, strain sec22, stronger effect = lower value 0.794 | S. cerevisiae deletion strains, locus YLR320W, strain mms22, stronger effect = lower value 0.49 | S. cerevisiae deletion strains, locus YLR330W, strain CHS5, stronger effect = lower value 0.849 | S. cerevisiae deletion strains, locus YLR342W, strain FKS1 (second series), stronger effect = lower value 0.726 | S. cerevisiae deletion strains, locus YLR357W, strain rsc2, stronger effect = lower value 1.19 [resistant] | S. cerevisiae deletion strains, locus YLR418C, strain cdc73, stronger effect = lower value 0.496 | S. cerevisiae deletion strains, locus YML016C, strain PPZ1, stronger effect = lower value 0.915 | S. cerevisiae deletion strains, locus YML032C, strain rad52, stronger effect = lower value 0.82 | S. cerevisiae deletion strains, locus YMR058W, strain fet3, stronger effect = lower value 0.821 | S. cerevisiae deletion strains, locus YMR125W, strain sto1, stronger effect = lower value 0.876 | S. cerevisiae deletion strains, locus YMR223W, strain ubp8, stronger effect = lower value 0.8 | S. cerevisiae deletion strains, locus YMR307W, strain GAS1, stronger effect = lower value 0.526 | S. cerevisiae deletion strains, locus YNL067W, strain RPL9B, stronger effect = lower value 0.844 | S. cerevisiae deletion strains, locus YNL071W, strain lat1, stronger effect = lower value 0.552 | S. cerevisiae deletion strains, locus YNL175C, strain NOP13, stronger effect = lower value 0.664 | S. cerevisiae deletion strains, locus YNL233W, strain BNI4, stronger effect = lower value 0.751 | S. cerevisiae deletion strains, locus YNL248C, strain rpa49, stronger effect = lower value 0.818 | S. cerevisiae deletion strains, locus YNL307C, strain MCK1, stronger effect = lower value 0.815 | S. cerevisiae deletion strains, locus YNL322C, strain KRE1 (second series), stronger effect = lower value 1.11 [resistant] | S. cerevisiae deletion strains, locus YNL322C, strain KRE1, stronger effect = lower value 0.884 | S. cerevisiae deletion strains, locus YNR052C, strain pop2, stronger effect = lower value 0.737 | S. cerevisiae deletion strains, locus YOR001W, strain rrp6, stronger effect = lower value 0.871 | S. cerevisiae deletion strains, locus YOR070C, strain gyp1, stronger effect = lower value 0.29 | S. cerevisiae deletion strains, locus YOR184W, strain ser1, stronger effect = lower value 0.847 | S. cerevisiae deletion strains, locus YOR270C, strain vph1, stronger effect = lower value 0.381 | S. cerevisiae deletion strains, locus YOR290C, strain snf2, stronger effect = lower value 0.843 | S. cerevisiae deletion strains, locus YPL051W, strain arl3, stronger effect = lower value 0.789 | S. cerevisiae deletion strains, locus YPL106C, strain sse1, stronger effect = lower value 1.17 [resistant] | S. cerevisiae deletion strains, locus YPR163C, strain tif3, stronger effect = lower value 0.575 | S. cerevisiae deletion strains, strain wtn01, stronger effect = lower value 0.776 | S. cerevisiae strains, strain wild type, stronger effect = lower value 0.833
0.826 (active) and 0.893 (inactive): S. cerevisiae deletion strains, locus YNL153C, strain GIM3, stronger effect = lower value
0.89 (active) and 0.969 (inactive): S. cerevisiae deletion strains, locus YPL241C, strain CIN2, stronger effect = lower value
inactive: S. cerevisiae deletion strains, locus YJR043C, strain POL32, stronger effect = lower value 0.93 | S. cerevisiae deletion strains, locus YJR066W, strain TOR1, stronger effect = lower value 0.939 | S. cerevisiae deletion strains, locus YKL009W, strain mrt4, stronger effect = lower value 0.963 | S. cerevisiae deletion strains, locus YKL068W, stronger effect = lower value 1.02 | S. cerevisiae deletion strains, locus YKL085W, strain MDH1 (second series), stronger effect = lower value 1.02 | S. cerevisiae deletion strains, locus YKL085W, strain MDH1, stronger effect = lower value 1.02 | S. cerevisiae deletion strains, locus YKL160W, strain elf1, stronger effect = lower value 0.904 | S. cerevisiae deletion strains, locus YKR026C, strain gcn3, stronger effect = lower value 1.03 | S. cerevisiae deletion strains, locus YKR091W, strain srl3, stronger effect = lower value 1.03 | S. cerevisiae deletion strains, locus YLL001W, strain dnm1, stronger effect = lower value 0.958 | S. cerevisiae deletion strains, locus YLL026W, stronger effect = lower value 0.947 | S. cerevisiae deletion strains, locus YLL041C, strain sdh2, stronger effect = lower value 1.02 | S. cerevisiae deletion strains, locus YLR102C, strain apc9, stronger effect = lower value 1.02 | S. cerevisiae deletion strains, locus YLR113W, strain HOG1, stronger effect = lower value 1.03 | S. cerevisiae deletion strains, locus YLR221C, strain rsa3, stronger effect = lower value 0.923 | S. cerevisiae deletion strains, locus YLR258W, strain gsy2, stronger effect = lower value 0.938 | S. cerevisiae deletion strains, locus YLR262C, strain YPT6 (second series), stronger effect = lower value 0.893 | S. cerevisiae deletion strains, locus YLR262C, strain YPT6, stronger effect = lower value 1.37 | S. cerevisiae deletion strains, locus YLR342W, strain FKS1, stronger effect = lower value 1.01 | S. cerevisiae deletion strains, locus YLR370C, strain arc18, stronger effect = lower value 0.965 | S. cerevisiae deletion strains, locus YLR371W, strain rom2, stronger effect = lower value 1 | S. cerevisiae deletion strains, locus YLR384C, strain iki3, stronger effect = lower value 0.999 | S. cerevisiae deletion strains, locus YML120C, strain ndi1, stronger effect = lower value 0.932 | S. cerevisiae deletion strains, locus YML124C, strain tub3, stronger effect = lower value 0.994 | S. cerevisiae deletion strains, locus YMR078C, strain ctf18, stronger effect = lower value 1.01 | S. cerevisiae deletion strains, locus YMR129W, stronger effect = lower value 1.03 | S. cerevisiae deletion strains, locus YMR205C, strain PFK2, stronger effect = lower value 0.949 | S. cerevisiae deletion strains, locus YMR231W, strain pep5, stronger effect = lower value 1.01 | S. cerevisiae deletion strains, locus YMR263W, strain SAP30, stronger effect = lower value 0.996 | S. cerevisiae deletion strains, locus YNL183C, strain NPR1, stronger effect = lower value 0.971 | S. cerevisiae deletion strains, locus YNL197C, strain WHI3, stronger effect = lower value 0.997 | S. cerevisiae deletion strains, locus YNL209W, strain ssb2, stronger effect = lower value 0.933 | S. cerevisiae deletion strains, locus YNL224C, strain SQS1, stronger effect = lower value 1.04 | S. cerevisiae deletion strains, locus YNL250W, strain rad50, stronger effect = lower value 1 | S. cerevisiae deletion strains, locus YNL271C, strain bni1, stronger effect = lower value 1 | S. cerevisiae deletion strains, locus YNL298W, strain CLA4, stronger effect = lower value 1.02 | S. cerevisiae deletion strains, locus YNR049C, strain mso1, stronger effect = lower value 1.04 | S. cerevisiae deletion strains, locus YOL012C, strain htz1 1.18 | S. cerevisiae deletion strains, locus YOL147C, strain pex11, stronger effect = lower value 0.941 | S. cerevisiae deletion strains, locus YOR061W, strain CKA2, stronger effect = lower value 0.942 | S. cerevisiae deletion strains, locus YOR069W, strain VPS5, stronger effect = lower value 0.963 | S. cerevisiae deletion strains, locus YOR080W, strain dia2, stronger effect = lower value 0.969 | S. cerevisiae deletion strains, locus YOR083W, strain WHI5 (second series), stronger effect = lower value 0.977 | S. cerevisiae deletion strains, locus YOR083W, strain WHI5, stronger effect = lower value 0.944 | S. cerevisiae deletion strains, locus YOR106W, strain vam3, stronger effect = lower value 0.935 | S. cerevisiae deletion strains, locus YOR136W, strain idh2, stronger effect = lower value 0.98 | S. cerevisiae deletion strains, locus YOR144C, strain elg1, stronger effect = lower value 1 | S. cerevisiae deletion strains, locus YOR231W, strain MKK1, stronger effect = lower value 0.991 | S. cerevisiae deletion strains, locus YOR265W, strain rbl2, stronger effect = lower value 0.974 | S. cerevisiae deletion strains, locus YOR316C, strain cot1, stronger effect = lower value 1.02 | S. cerevisiae deletion strains, locus YPL078C, strain atp4, stronger effect = lower value 0.914 | S. cerevisiae deletion strains, locus YPL240C, strain hsp82, stronger effect = lower value 1 | S. cerevisiae deletion strains, locus YPL256C, strain CLN2, stronger effect = lower value 0.99 | S. cerevisiae deletion strains, locus YPR119W, strain clb2, stronger effect = lower value 1.04 | S. cerevisiae deletion strains, locus YPR141C, strain kar3, stronger effect = lower value 1.04 | S. cerevisiae deletion strains, locus YPR167C, strain met16, stronger effect = lower value 0.942
